This is an account of results in PubChem BioAssay (Tox21).

Test [1] is described as follows: qHTS assay to identify small molecule agonists of the RXR signaling pathway - cell viability counter screen (AID 1159529).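 Also: HEK 293T cells carrying an RXR-alpha UAS beta-lactamase reporter; nearly all actives have a fitted effect of over 50% in size.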 The method, boiled down: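 Counter screen: CellTiter-Glo luminescence. Cells: RXR-alpha-UAS-bla HEK 293T. Medium: 2% charcoal-stripped FBS. Treatment: 16 h, 37 C. Reagent incubation: 30 min, RT.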
Test [2] is described as follows: qHTS assay to identify small molecule antagonists of the retinoid acid receptor (RAR) signaling pathway - cell viability counter screen (AID 1159551). Also: nearly all actives have a fitted effect of over 35% in size. The method, boiled down:
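Following overnight attachment, C3RL4 reporter cells received DMSO-dissolved compounds and then retinol (1 uM final). Six hours later at 37 C, ATP content was measured by CellTiter-Glo luminescence.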
(qHTS replaces the single test concentration by a dilution series.)

A short description of test [3]: qHTS assay to identify small molecule antagonists of the retinoic acid receptor (RAR) signaling pathway (AID 1159552; also: nearly all actives have a fitted effect of over 50% in size). The procedure, abridged:
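Antagonism of retinol-induced RARE reporter activity was measured in C3RL4 cells. Exposure to compounds and 1 uM final retinol lasted 6 hr at 37 C, with luminescence as endpoint.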

A short description of test [4]: qHTS assay to identify small molecule agonists of the retinoic acid receptor (RAR) signaling pathway (AID 1159553). Also: potency is read from the fitted curve at half-maximal effect. As to conditions: C3RL4 RARE luciferase reporter, agonist, 6 h; activation: at 73.3 µM (top of the series) unless noted. The method, boiled down:
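Cell line C3RL4, RARE luciferase reporter. Treatment: compounds in DMSO, 6 hr, 37 C, 5% CO2, after overnight plating. Detection: luminescence, 30 min RT after reagent.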

Test [5] in a line: qHTS assay to identify small molecule antagonists of the estrogen related receptor (ERR) signaling pathway - cell viability counter screen (AID 1224818). The procedure, abridged: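 Here, ERR cells are plated at 2,000 cells per well, allowed 6 h to attach, and treated with compounds in DMSO for 17.5 h at 37 C. CellTiter-Fluor is then added and fluorescence read after 30 min.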

A short description of test [6]: qHTS assay to identify small molecule antagonists of the estrogen related receptor (ERR) signaling pathway (AID 1224819;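 also: luminescence from an ERR-driven luciferase reporter measured with One-Glo reagent; nearly all actives have a fitted effect of over 50% in size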). The procedure, abridged:
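LOPAC library screened for antagonism as reduced One-Glo luminescence in ERR reporter cells (2,000/well). Compounds were added after 6 h pre-incubation and left 18 h at 37C; reading followed a 30 min room-temperature reagent step.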

Test [7] in a line: qHTS assay to identify small molecule agonists of the estrogen related receptor (ERR) signaling pathway (AID 1224820). The procedure, abridged:
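Cells: ERR line from NTP, 2,000/well. Pre-incubation 6 h, 37 C/5% CO2. Compound (DMSO) pin transfer, 18 h 37 C. One-Glo, 30 min RT, luminescence.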

Test [8] deals with estrogen-related receptor alpha (ERRalpha) with PGC-1alpha coactivator, human. In words: qHTS assay to identify small molecule antagonists of the estrogen related receptor signaling pathway with the pleiotropic PPARgamma coactivator (PGC) (AID 1224821; calls by dose curve;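 also: lower luminescence signal means antagonism of PGC/ERR signalling; nearly all actives have a fitted effect of over 50% in size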). The procedure, abridged: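 Luminescent read-out (One-Glo, 30 min at room temperature) following 18 h treatment of PGC/ERR cells at 37 C with compounds delivered in DMSO. Cells had settled 6 h at 37 C/5% CO2 before dosing.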

A short description of test [9]: qHTS assay to identify small molecule antagonists of the estrogen related receptor signaling pathway with the pleiotropic PPARgamma coactivator (PGC) cell viability counter screen (AID 1224822). The procedure, abridged: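 qHTS format, DMSO compound stocks pin-transferred onto PGC/ERR cells 6 h after plating; 17.5 h exposure at 37 C, then CellTiter-Fluor fluorescence.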

Test [10] in a line: qHTS assay to identify small molecule agonists of the estrogen related receptor signaling pathway with the pleiotropic PPARgamma coactivator (PGC) (AID 1224823). The method, boiled down: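 Steps: plate PGC/ERR cells at 2,000 cells/well; incubate 6 h, 37 C/5% CO2; pin-transfer compounds (DMSO); incubate 18 h, 37 C; add One-Glo; 30 min RT; read luminescence.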
Test [11] can be described thus: qHTS assay to identify small molecule antagonists of the estrogen related receptor (ERR) signaling pathway from Tox21 library - cell viability counter screen (AID 1224834). Also: nearly all actives have a fitted effect of over 30% in size. The procedure, abridged: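 Viability readout (CellTiter-Fluor fluorescence, 30 min at 37 C) multiplexed with the ERR assay; cells treated 17.5 h at 37 C with compounds delivered in DMSO.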
Test [12] can be described thus: qHTS assay to identify small molecule agonists of the constitutive androstane receptor (CAR) signaling pathway - cell viability counter screen (AID 1224836). Also: nearly all actives have a fitted effect of over 45% in size. The method, boiled down:
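Double-stable HepG2 hepatoma cells (hCAR plus CYP2B6-2.2kb) are treated for 23 h at 37 C with test compounds in 15-point concentration series. PK11195 at 0.75 uM final is co-added. Cell viability is quantified by CellTiter-Fluor.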

A short description of test [13]: qHTS assay to identify small molecule antagonists of the constitutive androstane receptor (CAR) signaling pathway - cell viability counter screen (AID 1224837). Also: nearly all actives have a fitted effect of over 45% in size. The procedure, abridged: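 Fluorescence from CellTiter-Fluor served as the viability signal. Human hepatoma HepG2 cells stably bearing hCAR and CYP2B6-2.2kb received compound plus CITCO (50 nM final) for 23 hr.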

The target of test [14] is Nuclear receptor subfamily 1 group I member 3 (Homo sapiens) (UniProt Q14994). Put plainly: qHTS assay to identify small molecule antagonists of the constitutive androstane receptor (CAR) signaling pathway (AID 1224838).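 Also: HepG2 cells stably expressing hCAR with CYP2B6 luciferase reporter stimulated by CITCO; nearly all actives have a fitted effect of over 40% in size.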 The method, boiled down:
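Quantitative HTS in double-stable HepG2-CYP2B6-hCAR cells. After 4 h plating, cells get compound (15 concentrations) and CITCO at 50 nM final, incubate 24 h at 37 C, then ONE-Glo luminescence is read.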

For test [15] the target is unchanged. In words: qHTS assay to identify small molecule agonists of the constitutive androstane receptor (CAR) signaling pathway (AID 1224839). Also: nearly all actives have a fitted effect of over 15% in size. Also: potency is read from the fitted curve at half-maximal effect.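 As to activation: HepG2 cells stably carrying human CAR and a CYP2B6 luciferase reporter.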 The procedure, abridged:
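Readout: firefly luciferase luminescence via ONE-Glo. System: HepG2 double-stable for hCAR and CYP2B6-2.2kb. Conditions: 15-point compound titration, PK11195 at 0.75 uM final, 24 h incubation.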

Test [16] is described as follows: qHTS assay to identify small molecule antagonists of the estrogen related receptor signaling pathway with the pleiotropic PPARgamma coactivator (PGC) from Tox21 10K library - cell viability counter screen (AID 1224840; active = well fitted cell-killing curve with a large enough effect in the repeat runs, not every such curve was filed as active; also: nearly all actives have a fitted effect of over 40% in size). The method, boiled down:
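Compounds in DMSO, alongside positive and negative controls, were pinned onto PGC/ERR cells (2,000 per well). Exposure lasted 17.5 hours at 37 C, followed by a 30-minute CellTiter-Fluor incubation and fluorescence reading.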

Test [17] is described as follows: qHTS assay to identify small molecule antagonists of the estrogen related receptor signaling pathway with the pleiotropic PPARgamma coactivator (PGC) from Tox21 10K library (AID 1224841; call rule not given here; also: potency is read from the fitted curve at half-maximal effect). The procedure, abridged:
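Compound exposure ran 18 hours at 37 C in PGC/ERR cells (2,000/well) that had first rested 6 hours in a 37 C/5% CO2 incubator. Luciferase activity was then detected with One-Glo after a 30-minute room-temperature step.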

A short description of test [18]: qHTS assay to identify small molecule agonists of the estrogen related receptor signaling pathway with the pleiotropic PPARgamma coactivator (PGC) from Tox21 10K library (AID 1224842). Also: nearly all actives have a fitted effect of over 15% in size. The method, boiled down:
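Luminescence from One-Glo (30 min, room temperature) measured after PGC/ERR cells had 18 h at 37 C with pinned compound (23 nL in DMSO). Cells had been seeded at 2,000 per well and pre-incubated 6 h.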

The target in test [19] is Thyrotropin receptor (Homo sapiens) (UniProt P16473). Put plainly: qHTS assay to identify small molecule agonists of the thyroid stimulating hormone receptor (TSHR) signaling pathway (AID 1224843; calls by dose curve; also: nearly all actives have a fitted effect of over 45% in size). The procedure, abridged:
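Screening of the Tox21 10K collection used HEK293 cells engineered with TSHR at 800 cells per well. After a 30-min room-temperature compound exposure, HTRF cAMP reagents were added and fluorescence recorded 1 h later.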

For test [20], the target named is Luciferin 4-monooxygenase (Photinus pyralis) (UniProt P08659). Put plainly: qHTS assay to identify small molecule inhibitors of firefly luciferase (AID 1224835). Also: nearly all actives have a fitted effect of over 25% in size. Also: potency is read from the fitted curve at half-maximal effect. The method, boiled down:
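Inhibition of purified Photinus luciferase is measured by luminescence. Substrate levels (D-luciferin, ATP) sit at their KM values. Each compound is tested in a concentration series.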

Values joined by “and” are separate entries in the source; they are usually repeats but may differ in a detail not shown here. Equal entries are not always repeated. Inconclusive results are not listed. The source holds several records for some structures; these can differ, active in one and inactive in another. Active and inactive are the calls of the source. Unless noted, calls follow the shape of the dose curve; as a rule, active = well fitted curve in the direction sought with a large enough effect in the repeat runs; inconclusive = weak or mixed curves; inactive = no such curve, though single readings can be large; an effect the other way counts as inactive or inconclusive.

Sequence of Luciferin 4-monooxygenase (Photinus pyralis) (P08659 whole entry, looked up): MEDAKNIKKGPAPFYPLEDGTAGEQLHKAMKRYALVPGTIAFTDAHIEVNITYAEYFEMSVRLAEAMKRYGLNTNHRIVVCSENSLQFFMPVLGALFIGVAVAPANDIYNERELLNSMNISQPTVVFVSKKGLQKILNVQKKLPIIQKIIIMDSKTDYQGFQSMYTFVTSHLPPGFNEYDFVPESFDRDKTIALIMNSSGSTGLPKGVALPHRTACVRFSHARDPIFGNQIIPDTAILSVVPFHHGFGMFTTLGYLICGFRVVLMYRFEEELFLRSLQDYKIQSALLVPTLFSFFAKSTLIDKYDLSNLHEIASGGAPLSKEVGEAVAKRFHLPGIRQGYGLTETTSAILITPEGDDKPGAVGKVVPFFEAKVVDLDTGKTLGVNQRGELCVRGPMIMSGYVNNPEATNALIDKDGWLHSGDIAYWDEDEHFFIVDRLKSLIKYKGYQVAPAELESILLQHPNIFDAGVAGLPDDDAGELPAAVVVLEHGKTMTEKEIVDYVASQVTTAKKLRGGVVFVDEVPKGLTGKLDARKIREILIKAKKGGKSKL
Sequence of Nuclear receptor subfamily 1 group I member 3 (Homo sapiens) (Q14994 whole entry, looked up): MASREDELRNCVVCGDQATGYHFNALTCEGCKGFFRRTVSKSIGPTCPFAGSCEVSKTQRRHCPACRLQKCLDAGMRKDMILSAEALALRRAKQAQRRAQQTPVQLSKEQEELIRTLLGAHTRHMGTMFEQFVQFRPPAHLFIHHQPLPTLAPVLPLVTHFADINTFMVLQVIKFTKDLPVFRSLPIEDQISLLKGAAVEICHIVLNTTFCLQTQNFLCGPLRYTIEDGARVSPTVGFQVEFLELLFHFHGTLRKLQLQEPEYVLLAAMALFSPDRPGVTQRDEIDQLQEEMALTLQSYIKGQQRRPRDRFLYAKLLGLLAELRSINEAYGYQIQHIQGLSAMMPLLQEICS
Sequence of Thyrotropin receptor (Homo sapiens) (P16473 whole entry, looked up): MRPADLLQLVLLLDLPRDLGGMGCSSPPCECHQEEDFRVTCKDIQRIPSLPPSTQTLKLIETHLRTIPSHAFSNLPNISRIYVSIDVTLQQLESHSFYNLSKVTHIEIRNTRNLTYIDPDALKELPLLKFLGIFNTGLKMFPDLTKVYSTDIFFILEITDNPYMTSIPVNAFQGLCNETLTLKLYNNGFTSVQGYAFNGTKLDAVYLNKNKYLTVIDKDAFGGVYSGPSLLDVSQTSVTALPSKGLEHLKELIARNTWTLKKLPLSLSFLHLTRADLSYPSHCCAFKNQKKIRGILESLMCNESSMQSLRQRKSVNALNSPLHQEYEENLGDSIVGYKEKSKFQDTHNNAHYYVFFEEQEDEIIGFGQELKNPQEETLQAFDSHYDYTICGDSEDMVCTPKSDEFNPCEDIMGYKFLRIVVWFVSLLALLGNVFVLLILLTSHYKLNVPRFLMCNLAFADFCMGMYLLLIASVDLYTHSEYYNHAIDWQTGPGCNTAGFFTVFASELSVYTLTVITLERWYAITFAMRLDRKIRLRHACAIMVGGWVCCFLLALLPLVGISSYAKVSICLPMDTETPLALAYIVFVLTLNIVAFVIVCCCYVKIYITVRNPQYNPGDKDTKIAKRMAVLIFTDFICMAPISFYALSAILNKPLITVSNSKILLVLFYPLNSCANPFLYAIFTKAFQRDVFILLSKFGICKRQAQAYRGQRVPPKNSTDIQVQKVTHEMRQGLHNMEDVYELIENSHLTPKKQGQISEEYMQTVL

`O=C(O)c1nn(Cc2ccc(Cl)cc2Cl)c2ccccc12`: the Potency result in [1], in [2], in test [3], in test [4], in [6] and in test [8] was “inactive” in each case. Besides, the Potency result in [9], in test [11], in test [12], in test [13], in test [14] and in [15] was “inactive” each time. Also, the Potency result in test [16], in test [18] and in test [19] was “inactive” throughout. The molecule was called inactive in test [5], in [7] and in test [10]. The Potency in test [17] was 68.1 µM (active) and inactive.
For the molecule `N#CC(c1ccccc1)c1ccccc1`, the Potency entry in test [1], in test [2], in test [3], in test [4], in [11] and in [20] was “inactive” each time. In addition, the Potency entry in test [12], in test [13], in test [14], in test [15], in test [16] and in test [17] was “inactive” each time. In addition, the Potency entry in test [18] and in test [19] was “inactive” throughout.
Take `CC(C)=CC1C(C(=O)OCc2cccc(Oc3ccccc3)c2)C1(C)C` (centres undefined): the Potency result in [1], in test [2], in test [3], in [4], in test [11] and in [20] was “inactive” in each case. Further, the Potency result in [12], in test [13], in [14], in test [16], in test [17] and in test [18] was “inactive” in each case. The Potency result in [19] was “inactive”. The Potency in [15] was 4.86 µM (active) and 6.68 µM (active).
Turning to `CC(O)CN(CC(C)O)CC(C)O` (centres undefined), the Potency entry in test [1], in test [2], in test [3], in test [4], in [11] and in test [20] was “inactive” throughout. In addition, the Potency entry in [12], in [13], in [14], in test [15], in test [16] and in test [19] was “inactive” throughout.
`CC1(C)Cc2cccc(O)c2O1`: the Potency result in test [1], in test [2], in [3], in test [4], in [11] and in [20] was “inactive” in each case. Besides, the Potency result in test [12], in test [13], in [14], in test [15], in [16] and in [19] was “inactive” each time.
Turning to `O=[N+]([O-])/N=C1\NCCN1Cc1ccc(Cl)nc1`, the Potency entry in test [1], in [2], in test [3], in [4], in test [11] and in test [20] was “inactive” in each case. Further, the Potency result in [12], in test [13], in [14], in test [15], in test [16] and in test [17] was “inactive” each time. The Potency entry in [18] and in test [19] was “inactive” in each case.
`COP(=S)(OC)Oc1ccc(Sc2ccc(OP(=S)(OC)OC)cc2)cc1`: the Potency result in [1], in test [2], in test [3], in test [11], in test [12] and in test [13] was “inactive” throughout. The Potency result in [14], in [16], in [17], in test [18] and in test [19] was “inactive” each time. Further, the Potency in [4] is 61.1 µM (active) and inactive; in [20] it was 31.7 µM (active) and inactive; in test [15] it was 61.1 µM (active) and inactive.
